Source: PubChem BioAssay (NCI)
About 83,000 compounds went through this panel and 20% of them were active in at least one assay; those are over-represented in the sample as a whole.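 Compound tested at a single concentration for 48 hours in 96-well plates; a percent growth value below 10 was scored as active.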 Unmarked numbers belong to inactive results. Calls of active or inactive are those of the source.

These compounds were tested on OVCAR-8 ovarian (assay: NCI-60 one-dose screen, 48 h (100 = growth as untreated, 0 = no growth, -100 = all killed)). Conditions: 10 µM unless noted.
Description: Growth inhibition of the OVCAR-8 human tumor cell line is measured as a screen for anti-cancer activity. Cells are grown in 96 well plates and exposed to the test compound for 48 hours. Compounds are tested at a single concentration, which is 10^-5 M for most compounds. The reported endpoint is percent growth (GI% or GIPRCNT), where numbers from 0 - 100% represent growth inhibition, and numbers from -100% - 0 represent cell death. For example, a value of 40 represents 60% growth inhibition. A value of 0 means no net growth occurred over the course of the experiment. A value of -40 indicates 40% of cells at the beginning of the experiment died by the end of the experiment. A value of -100 means all cells are dead at the end of the experiment.
NCI-60 Human Tumor Cell Lines Screen was performed using the standard one-dose NCI protocol, which is described in more detail at https://dtp.cancer.gov/discovery_development/nci-60/default.htm.
Compounds with GIPRCNT values below 10 were considered active. Activity score was based on GIPRCNT using the following formula: […]
Score is 0 for GIPRCNT values of 100 or above, 50 for GIPRCNT values of 0, and 100 for GIPRCNT values of -100.

SMILES	growth
CC1(C)O[C@H]2OC3CCC(=O)CC3(O)[C@H]2O1 (stereo not given in full)	98.2%
CC(C)CCSc1nc(Nc2ccccc2)c(C#N)c(-c2ccccc2)n1	42.7%
COC1=CC(c2ccc[nH]2)=N/C1=C\c1[nH]c(C)c(CC(=O)OCc2ccccc2)c1C	9.46% (active)
COc1ccc2cc(-c3cnc4nonc4n3)ccc2c1	23.9%
COc1ccc(Cl)cc1Nc1nc(C(F)(F)F)ccc1C(=O)N/N=C/c1ccccc1Cl	11.2%
C#CC#CC#CC#CC#CC#CC#CC#CC[C@H]1OC[C@H](COC(=O)O[C@@H](C(=O)O[C@H]2C[C@@]3(O)[C@@H](OC(=O)c4ccccc4)[C@@H]4[C@]5(OC(C)=O)CO[C@@H]5C[C@H](O)[C@@]4(C)C(=O)[C@H](OC(C)=O)C(=C2C)C3(C)C)[C@@H](NC(=O)c2ccccc2)c2ccccc2)O1	52.7%
CC(C)CSc1oc(-c2ccccc2)nc1S(=O)(=O)c1ccccc1	94.7%
CN1C(=O)/C(=C/c2ccc(C(=O)Nc3ncc(Cc4ccc(F)cc4)s3)cc2)SC1=S	57.9%
O=C1/C(=C/c2ccc(C(F)(F)F)cc2)COc2ccc(O)c(O)c21	9.3% (active)
C=C1C(=O)O[C@H]2[C@H]1CC/C(CNC(=O)c1cc3ccccc3[nH]1)=C\CC[C@@]1(C)O[C@@H]21	-26.2% (active)
C[N+](C)(C/C=C/c1ccccc1)Cc1ccccc1	107%
Cc1ccccc1CNc1c2ccccc2nc2ccccc12	21%
CCC(C)Nc1ccc(NC(C)CC)cc1 (stereo not given)	89.2%
COc1ccc(C(C)=O)cc1S(N)(=O)=O	96.6%
COc1ccc(Cc2cnc(NC(=O)c3sc4ccccc4c3Cl)s2)cc1	18.7%
C=C1C(=O)O[C@H]2[C@H]1CC/C(COC(=O)/C=C\C(=O)NCc1ccc(Cn3c(=O)sn(-c4ccccc4)c3=O)cc1)=C\CC[C@@]1(C)O[C@@H]21	91.2%
CCCCCn1sc(=O)n(Cc2ccc(CNC(=O)OCc3ccc4c(Cl)cc(Cl)c(O)c4n3)cc2)c1=O	42.3%
Cn1c(=O)c2c(c3ccccc31)OC(N)=C(C#N)C21C(=O)c2ccccc2C1=O	97.5%
COc1ccc(-c2ccc(-c3ccc(C(=N)N)cn3)s2)cc1	65.2%
COCCCOc1cc(C[C@@H](C[C@H](N)[C@@H](O)C[C@H](C(=O)NCC(C)(C)C(N)=O)C(C)C)C(C)C)ccc1OC	105%

SMILES	growth
NS(=O)(=O)c1ccc(N/C=C/C(=O)c2cc3ccccc3oc2=O)cc1	104%
CCN1C(=O)N(CC)C2C1NN=c1s/c(=C\c3cc4ccccc4[nH]3)c(=O)n12 (stereo not given)	-14.2% (active)
CCNc1nc(-c2ccc(F)cc2)c(C#N)c(=O)n1C	73.8%
C/C(C=O)=C\c1ccc2c(c1)OCO2	106%
CCOC(=O)C1=C(C)N=C2SC=C(c3ccccc3)N2[C@H]1c1cn[nH]c1-c1ccc(Cl)cc1	50.9%
CCN(CCO)CC(C)Nc1ccc([N+](=O)[O-])c2sc3ccccc3c(=O)c12 (stereo not given)	26.2%
CCOC(=O)c1c(NC(=O)CSc2n[nH]c3nc4ccccc4n23)sc(CC)c1C	99.2%
Cc1cc(N2CCN(C)CC2)nc(NCc2cc(Nc3ccnc4cc(Cl)ccc34)ccc2F)n1	6.32% (active)
O=C(CCCCCCCCC(=O)N/N=C\c1cc(Cl)ccc1O)N/N=C\c1cc(Cl)ccc1O	25.9%
O=C(O)c1cn(C2CC2)c2cc(N3CCN(C(=O)N/N=C/c4ccccc4)CC3)c(F)cc2c1=O	96.3%
O=c1oc2c(cnc3ccccc32)cc1-c1cccs1	100%
COc1cc(N2C(=O)[C@H](c3ccccc3)C2c2ccc(SC)cc2)cc(OC)c1OC (stereo not given in full)	4.09% (active)
O=C(N/N=C/c1ccc(Cl)cc1Cl)c1ccc2nc(-c3ccc(Cl)cc3)[nH]c2c1	14.2%
NC(=O)c1c(NC(=O)c2ccc(Cl)cc2)sc2c1CCC(=O)C2	61.3%
C=C1C(=O)O[C@H]2[C@H]1CC/C(Cn1cc(-c3cc(C(F)(F)F)cc(C(F)(F)F)c3)nn1)=C\CC[C@@]1(C)O[C@@H]21	-85.7% (active)
CN(C)c1ccc(/C=C2/C=C(c3ccccc3)OC2=O)cc1	100%
C=CC(C)(O)CC/C=C(\CO)C(=O)OC1C(C)OC(O[C@](C)(C=C)CC/C=C(\CO)C(=O)O[C@H]2C[C@@]3(C(=O)OC4OC(CO)C(O)C(O)C4OC4OC(C)C(OC5OC(CO)C(O)C5O)C(OC5OC(CO)C(O)C(O)C5O)C4O)C(CC2(C)C)C2=CCC4[C@@]5(C)CC[C@H](OC6OC(COC7OC(C)C(O)C(O)C7OC7OCC(O)C(O)C7O)C(O)C(O)C6NC(C)=O)C(C)(C)C5CC[C@@]4(C)[C@]2(C)C[C@H]3O)C(O)C1O (stereo not given in full)	10.3%
CO[C@H](C(=O)[C@@H](O)[C@@H](C)O)[C@@H]1Cc2cc3cc(O[C@H]4C[C@@H](O[C@H]5C[C@@H](O)[C@H](O)C(C)O5)[C@H](O)C(C)O4)c(C)c(O)c3c(O)c2C(=O)[C@H]1O[C@H]1C[C@@H](O[C@H]2C[C@@H](O[C@H]3C[C@@H](OC)[C@H](O)C(C)O3)[C@@H](O)C(C)O2)C(O)(O)C(C)O1 (stereo not given in full)	9.53% (active)
N#Cc1c(-c2ccccc2)cc(-c2ccccc2)n(CCCC(=O)NO)c1=O	12.5%
O=C(CBr)CN1C(=O)c2ccccc2C1=O	103%
